Assay results from PubChem BioAssay (NCATS).
Results filed as inconclusive are left out. A number with no mark means an inactive call. Calls of active or inactive are those of the source. Unless noted, the call rests on the fitted dose curve; in most records, active means well fitted cell-killing curve with a large enough effect; inconclusive means small, poorly fitted or top-dose-only effect; inactive means flat fitted curve, though single readings scatter.
On the % scale 0 is the no-effect control and ±100 the full control effect.

Test: NCATS anti-infectives library activity on HEK293 viability as a counter-qHTS vs the C. elegans viability qHTS (AID 1745854);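 further: HEK293 cells exposed to compounds for 24 hr before the viability read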
Settings: HEK293 viability counter-screen; series mostly up to 41.8 µM; activity change, negative = cytotoxicity: at the top concentration
How it was run: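 Compound titrations (final up to 41.7 uM) were incubated with HEK293 cells for 24 hr at 37C under 5% CO2. Viable cells were quantified with CellTiter-Glo after 10 min at ambient temperature.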
For `Nc1cc(F)ccc1NC(=O)/C=C/c1cnn(C/C=C/c2ccccc2)c1`, the “activity change, negative = cytotoxicity” value was -3.42%.
In the case of `O=c1cc(-c2ccc(O)c(-c3c(O)cc(O)c4c(=O)cc(-c5ccc(O)cc5)oc34)c2)oc2cc(O)cc(O)c12`, the “activity change, negative = cytotoxicity” value is reported as -8.79%.
In the case of `CS(=O)(=O)c1cc(-c2ccccc2)cc(S(=O)(=O)c2ccc(CN)s2)c1`, the “activity change, negative = cytotoxicity” value is reported as -0.137%.
With `O=S(=O)(Cl)c1ccc(-c2ccccc2)cc1` the “activity change, negative = cytotoxicity” value was 9%.
For `CC(C)c1cnn2c(NCc3ccccc3-n3cccn3)nc(OC3CCCNC3)nc12` (configuration not stated), the “activity change, negative = cytotoxicity” value was -26.4%.
With `O=C(O)[C@H]1C2CCC(CC2)[C@@H]1Nc1nc(-c2c[nH]c3ncc(F)cc23)ncc1F` the “activity change, negative = cytotoxicity” value was -7.41%.
For `CC(C)[C@H](NC(=O)OCc1ccccc1)C(=O)N[C@@H](C)C(=O)N[C@@H](CC(=O)O)C(=O)CF`, the “activity change, negative = cytotoxicity” value was -3.31%.
For `C[C@@H]1O[C@@H](O[C@@H]2[C@@H](O)[C@H](OCCc3ccc(O)c(O)c3)O[C@H](CO)[C@H]2OC(=O)/C=C/c2ccc(O)c(O)c2)[C@H](O)[C@H](O)[C@H]1O`, the “activity change, negative = cytotoxicity” value was -17.1%.
With `CC(=O)N[C@@H](CC(=O)O)C(=O)N[C@@H](CCC(=O)O)C(=O)N[C@H](C(=O)N[C@H](C=O)CC(=O)O)C(C)C` the “activity change, negative = cytotoxicity” value was -18.8%.
In the case of `CC(C)C1=C2[C@H]3CC[C@@H]4[C@@]5(C)CC[C@H](OC(=O)CC(C)(C)C(=O)O)C(C)(C)[C@@H]5CC[C@@]4(C)[C@]3(C)CC[C@@]2([C@@H](O)CN(CCN(C)C)Cc2ccc(Cl)cc2)CC1=O`, the “activity change, negative = cytotoxicity” value is reported as 18.8%.
In the case of `O=C(O)CCc1ccc(O)cc1`, the “activity change, negative = cytotoxicity” value is reported as 1.73%.
In the case of `Cc1cccc(C)c1N(CC(=O)Nc1ccc(-c2ncon2)cc1)C(=O)C1CCS(=O)(=O)CC1`, the “activity change, negative = cytotoxicity” value is reported as -12.7%.
In the case of `Cc1ccc(-c2ccc3c(c2)C=C(C(=O)Nc2ccc(C[N+](C)(C)C4CCOCC4)cc2)CCC3)cc1`, the “activity change, negative = cytotoxicity” value is reported as -17.7%.
For `C[C@H](NC(=O)[C@H](Cc1ccccc1)NC(=O)OCc1ccccc1)C(=O)CF`, the “activity change, negative = cytotoxicity” value was -6.23%.
In the case of `CCOC(=O)c1c(C)sc(-c2c(-c3ccc(OC)c(F)c3)[nH]c3c2c(=O)[nH]c(=O)n3C)c1O`, the “activity change, negative = cytotoxicity” value is reported as -11.4%.
For `O=C(NO)c1cccc(C(=O)NCCc2ccccc2)c1`, the “activity change, negative = cytotoxicity” value was 14.9%.
With `CCOC(=O)NCCCC(=O)NCCc1ccccc1` the “activity change, negative = cytotoxicity” value was -0.0645%.
With `C=C(C)[C@@H]1CC[C@]2(C(=O)O)CC[C@]3(C)[C@H](CC[C@@H]4[C@@]5(C)CC[C@H](OC(=O)CC(C)(C)C(=O)O)C(C)(C)[C@@H]5CC[C@]43C)[C@@H]12` the “activity change, negative = cytotoxicity” value was 0.694%.
In the case of `CC(=O)Cc1cc(=O)c2c(C)cc(O)c(C3OC(CO)C(O)C(O)C3O)c2o1` (configuration not stated), the “activity change, negative = cytotoxicity” value is reported as 2.7%.
For `CC(C)(C)OC(=O)N[C@H]1CCCCC/C=C\[C@@H]2C[C@@]2(C(=O)NS(=O)(=O)C2CC2)NC(=O)[C@@H]2C[C@@H](OC(=O)N3Cc4cccc(F)c4C3)CN2C1=O`, the “activity change, negative = cytotoxicity” value was -4.92%.
With `S=C(NCCc1ccccn1)Nc1ccc(Br)cn1` the “activity change, negative = cytotoxicity” value was -6.44%.
With `CC(C)=CCC/C(C)=C/CC/C(C)=C/C=C/C(C)=C/C(=O)O` the “activity change, negative = cytotoxicity” value was -12.5%.
For `Cc1ccc(N)cc1C(=O)N[C@H](C)c1cccc2ccccc12`, the “activity change, negative = cytotoxicity” value was -18.9% [at 83.3 µM].
For `NC1=N[C@@](c2cccc(-c3cncnc3)c2)(c2ccnc(C(F)F)c2)c2cccc(F)c21`, the “activity change, negative = cytotoxicity” value was -15.9%.
In the case of `O=C(Cc1ccccc1)Nc1nnc(NC2CCN(c3nnc(NC(=O)Cc4ccccc4)s3)CC2)s1`, the “activity change, negative = cytotoxicity” value is reported as -5.28%.
In the case of `CCNC(=O)c1cc2c(-c3cc(C(C)(C)O)ccc3Oc3c(C)cc(F)cc3C)cn(C)c(=O)c2[nH]1`, the “activity change, negative = cytotoxicity” value is reported as -3.77%.
In the case of `CC(C)Nc1nc2cc(Cl)c(Cl)cc2n1[C@H]1O[C@@H](CO)[C@H](O)[C@@H]1O`, the “activity change, negative = cytotoxicity” value is reported as -13.7%.
For `C=C1CCC2C(C)(CO)C(O)CCC2(C)C1C/C=C1\C=COC1=O` (configuration not stated), the “activity change, negative = cytotoxicity” value was -5.79%.
For `O=C1CC(=O)c2c(Cl)c(Cl)c(Cl)c(Cl)c21`, the “activity change, negative = cytotoxicity” value was -3.85%.
With `Nc1ccccc1NC(=O)c1cnccn1` the “activity change, negative = cytotoxicity” value was -13.4%.
For `Cc1nc(N(C)C(=O)Cc2ccc(-c3ccccn3)cc2)sc1S(N)(=O)=O`, the “activity change, negative = cytotoxicity” value was -1.46%.
In the case of `O=C(O)/C(S)=C/c1c[nH]c2ccc(F)cc12`, the “activity change, negative = cytotoxicity” value is reported as 8.22%.
With `CNC(=O)[C@@H](NC(=O)[C@H](CCCc1ccccc1)[C@H](C)N(O)C=O)C(C)(C)C` the “activity change, negative = cytotoxicity” value was -3.98%.
For `Cc1cccc2c3c(ccc12)C1=C(C(=O)C3=O)[C@@H](C)CO1`, the “activity change, negative = cytotoxicity” value was -6.41%.
`CCCCCCCCCCCCCCCCOCCCOP(=O)(O)CO[C@H](CO)Cn1ccc(N)nc1=O` gave an activity change, negative = cytotoxicity of -5.25% [at 8.35 µM].
With `S=C(S)O[C@H]1C[C@H]2C[C@@H]1[C@@H]1CCC[C@H]21` the “activity change, negative = cytotoxicity” value was -14.1%.
For `COc1cc(O)c(CC=C(C)C)c2c1C(=O)CC(c1ccc(O)cc1)O2` (configuration not stated), the “activity change, negative = cytotoxicity” value was 1.36%.
For `[N-]=[N+]=NCc1cccc(/C(O)=C\C(=O)C(=O)O)c1`, the “activity change, negative = cytotoxicity” value was 8.81%.
For `Cc1nc2ccccc2c(-c2ccc3c(c2)CCCO3)c1C(OC(C)(C)C)C(=O)O` (configuration not stated), the “activity change, negative = cytotoxicity” value was -4.2%.
For `O=C(O)c1cc(-c2ccc(/C=C3\SC(=S)N(Cc4ccccc4)C3=O)o2)ccc1Cl`, the “activity change, negative = cytotoxicity” value was 7.75%.

Test: NCATS anti-infectives library activity on the primary C. elegans qHTS viability assay (AID 1745855; calls by dose curve)
Settings: C. elegans worm area imaging, day 7; series mostly up to 41.8 µM; activity change, negative = inhibition: at the top concentration; outcome: at the top concentration
How it was run: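 Titration-based screen in worms: eggs hatched overnight in M9, L1 larvae fed TOP10 capsules in S medium with compound, incubated 21 °C for 7 days; fluorescent objects gated by size and intensity at days 0, 3 and 7.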
In the case of `O=c1cc(-c2ccc(O)c(-c3c(O)cc(O)c4c(=O)cc(-c5ccc(O)cc5)oc34)c2)oc2cc(O)cc(O)c12`, the “outcome” value is reported as “inactive”.
With `O=C(O)[C@H]1C2CCC(CC2)[C@@H]1Nc1nc(-c2c[nH]c3ncc(F)cc23)ncc1F` the “outcome” value was “inactive”.
For `CC(C)[C@H](NC(=O)OCc1ccccc1)C(=O)N[C@@H](C)C(=O)N[C@@H](CC(=O)O)C(=O)CF`, the “outcome” value was “inactive”.
For `Cc1cccc(C)c1N(CC(=O)Nc1ccc(-c2ncon2)cc1)C(=O)C1CCS(=O)(=O)CC1`, the “outcome” value was “inactive”.
In the case of `O=C(NO)c1cccc(C(=O)NCCc2ccccc2)c1`, the “activity change, negative = inhibition” value is reported as 4%.
In the case of `CCOC(=O)NCCCC(=O)NCCc1ccccc1`, the “outcome” value is reported as “inactive”.
In the case of `[N-]=[N+]=NCc1cccc(/C(O)=C\C(=O)C(=O)O)c1`, the “outcome” value is reported as “inactive”.
